Activity calls are given as the source filed them. Unless noted, the rule behind the calls is not given here.
Legend:
[1] = compound effects on lung adenocarcinoma cell viability – A549, calcein-AM fluorescence, 48 h, basal, profiling panel (AID 1162); conditions: higher = more signal; note: test concentration not given here
[2] = compound effects on differentiated 3T3-L1 adipocyte viability – cell-based, 3T3-L1 adipocytes, calcein-AM fluorescence, 48 h, basal, profiling panel (AID 1163); conditions: 3T3-L1 adipocytes viability, higher = more signal; note: test concentration not given here
[3] = compound effects on hepatocellular carcinoma cell viability – HepG2, calcein-AM fluorescence, 48 h, basal, profiling panel (AID 1164); conditions: higher = more signal; note: test concentration not given here
[4] = compound effects on multiple myeloma cell viability – MM1S, calcein-AM fluorescence, 48 h, basal, profiling panel (AID 1165); conditions: higher = more signal; note: test concentration not given here
[5] = calcein-AM signal in unstimulated myeloma cells – cell-based, calcein-AM fluorescence, 48 h, PK04 Diversity Set, profiling panel (AID 1166); conditions: RPMI8226 myeloma viability, higher = more signal;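 note: cells grown under basal conditions without added stimulus; test concentration not given here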
[6] = JC-1 mitochondrial signal, unstimulated HepG2 cells – cell-based, JC-1 fluorescence, 24 h, 100 nL compound, profiling panel (AID 1167); conditions: HepG2 mitochondrial potential, higher = more signal; note: test concentration not given here
[7] = JC-1 mitochondrial signal, unstimulated adipocytes – cell-based, JC-1 fluorescence, 3T3-L1 adipocytes, 24 h, 100 nL compound, profiling panel (AID 1168); conditions: JC-1 mitochondrial fluorescence, higher = more signal, called active from +8 up or from −8 down; note: test concentration not given here
[8] = JC-1 mitochondrial signal, unstimulated myeloma cells – cell-based, JC-1 fluorescence, RPMI8226, 24 h, 100 nL compound, profiling panel (AID 1169); conditions: JC-1 mitochondrial potential fluorescence, higher = more signal; note: test concentration not given here
[9] = JC-1 mitochondrial signal, unstimulated MM1S myeloma – cell-based, JC-1 fluorescence, 24 h, 100 nL compound, profiling panel (AID 1170); conditions: MM1S mitochondrial potential, higher = more signal; note: test concentration not given here
[10] = resazurin metabolic signal in A549 cells – cell-based, resazurin fluorescence, 24 h, PK04 Diversity Set, profiling panel (AID 1171); conditions: A549 viability, higher = more signal, called active from +8 up or from −8 down; note: test concentration not given here
[11] = resazurin metabolic signal in HepG2 cells – cell-based, resazurin fluorescence, 24 h, PK04 Diversity Set, profiling panel (AID 1172); conditions: HepG2 viability, higher = more signal; note: test concentration not given here
[12] = budding yeast growth changes without added modifier – OD600, strain BY4716, 24 h, basal condition, primary screen (AID 1173); conditions: S. cerevisiae BY4716 growth, OD600, 24 h; higher = more signal, called active from +8 up or from −8 down
[13] = viability profiling in MM1S myeloma cells – cell-based, resazurin fluorescence, basal, 24 h, PK04 Diversity Set, profiling panel (AID 1174); conditions: higher = more signal, called active from +8 up or from −8 down; note: test concentration not given here
[14] = biological target: Dihydroorotate dehydrogenase (quinone), mitochondrial (Plasmodium falciparum (isolate 3D7)) (UniProt Q08210); assay: inhibition of P. falciparum DHODH – biochemical, C-terminal His tag, absorbance 600 nm, primary screen (AID 1175); conditions: PfDHODH enzyme, DCIP absorbance 600 nm; higher = more signal, called active from +8 up or from −8 down;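 note: recombinant parasite enzyme with a five histidine tag at its C terminus; test concentration not given here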
Sequence of Dihydroorotate dehydrogenase (quinone), mitochondrial (Plasmodium falciparum (isolate 3D7)) (Q08210 whole entry, looked up): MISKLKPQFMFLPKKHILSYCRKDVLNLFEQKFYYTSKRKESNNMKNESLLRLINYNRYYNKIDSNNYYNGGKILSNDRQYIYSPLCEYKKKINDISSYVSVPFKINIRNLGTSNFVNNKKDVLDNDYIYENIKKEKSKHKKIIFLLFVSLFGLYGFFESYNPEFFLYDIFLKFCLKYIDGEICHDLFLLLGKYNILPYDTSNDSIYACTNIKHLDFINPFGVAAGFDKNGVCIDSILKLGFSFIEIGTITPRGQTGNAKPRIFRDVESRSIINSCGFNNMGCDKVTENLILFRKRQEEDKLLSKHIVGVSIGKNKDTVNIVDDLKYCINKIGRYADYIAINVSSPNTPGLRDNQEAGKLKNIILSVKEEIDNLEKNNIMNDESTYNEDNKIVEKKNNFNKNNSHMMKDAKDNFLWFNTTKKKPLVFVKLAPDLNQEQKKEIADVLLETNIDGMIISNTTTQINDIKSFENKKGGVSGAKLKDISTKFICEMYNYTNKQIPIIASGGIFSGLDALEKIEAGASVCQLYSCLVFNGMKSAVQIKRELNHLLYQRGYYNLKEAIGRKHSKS

[15] = inhibition of PAO1 biofilm formation – strain PAO1, LB-PBS medium, absorbance 600 nm, primary screen (AID 1176); note: test concentration not given here; conditions: P. aeruginosa PAO1 growth/biofilm, A600, 12 h; higher = more signal
[16] = growth modulation of vineyard yeast isolate – strain RM11-1a, OD600, basal, 24 h, primary screen (AID 1177);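 note: cultures grown under basal conditions with no added stressor; test concentration not given here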; conditions: S. cerevisiae RM11-1a growth, OD600, 24 h; higher = more signal, called active from +8 up or from −8 down
[17] = growth of efflux-deficient E. coli DRC39 – strain DRC39, OD650, 24 h, E. coli filamentation inducers, primary screen (AID 1178);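 note: growth measured as culture turbidity by optical density at 650 nm; test concentration not given here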; conditions: E. coli DRC39 acrAB, higher = more signal, called active from +8 up or from −8 down
[18] = growth of efflux-deficient E. coli DRC39 – strain DRC39, OD650, 48 h, E. coli filamentation inducers, primary screen (AID 1179);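 note: screen aims at cell division blockers that make cells filament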; conditions: E. coli DRC39 delta-acrAB growth, higher = more signal, called active from +8 up or from −8 down
[19] = viability profiling in RPMI8226 myeloma cells – cell-based, resazurin fluorescence, basal, 24 h, PK04 Diversity Set, profiling panel (AID 1180); conditions: higher = more signal;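 note: RPMI8826 multiple myeloma cell line at 5000 cells per well; test concentration not given here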
[20] = biological target: E3 ubiquitin-protein ligase XIAP (Homo sapiens) (UniProt P98170); assay: small molecules binding XIAP protein – biophysical, small-molecule microarray, fluorescence 635 nm, primary screen (AID 1181); conditions: higher = more signal;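 note: score merges 667 nm emission and signal to noise over triplicate slides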
Sequence of E3 ubiquitin-protein ligase XIAP (Homo sapiens) (P98170 whole entry, looked up): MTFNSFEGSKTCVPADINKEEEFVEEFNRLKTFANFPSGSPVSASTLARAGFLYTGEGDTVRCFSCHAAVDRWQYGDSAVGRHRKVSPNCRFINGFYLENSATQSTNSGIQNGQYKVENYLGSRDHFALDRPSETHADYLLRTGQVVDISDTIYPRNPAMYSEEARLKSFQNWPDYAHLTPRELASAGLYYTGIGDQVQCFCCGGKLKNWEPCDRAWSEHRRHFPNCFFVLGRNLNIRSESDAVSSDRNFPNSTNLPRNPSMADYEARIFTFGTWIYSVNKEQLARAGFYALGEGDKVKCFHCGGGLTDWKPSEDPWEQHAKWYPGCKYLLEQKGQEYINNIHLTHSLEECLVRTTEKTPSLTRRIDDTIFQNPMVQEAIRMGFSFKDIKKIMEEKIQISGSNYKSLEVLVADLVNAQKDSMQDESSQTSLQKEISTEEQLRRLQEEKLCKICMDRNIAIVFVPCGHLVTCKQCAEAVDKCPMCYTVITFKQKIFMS

Row | Structure (SMILES) | z-score [1] | z-score [2] | z-score [3] | z-score [4] | z-score [5] | z-score [6] | z-score [7] | z-score [8] | z-score [9] | z-score [10] | z-score [11] | z-score [12] | z-score [13] | composite z-score [14] | z-score [15] | z-score [16] | z-score [17] | z-score [18] | z-score [19] | composite z-score [20]
1 | CC(C)C[C@H]1NC(=O)[C@H](Cc2ccccc2)NC(=O)[C@@]23C(=O)N[C@@H](Cc4ccccc4)C2[C@H](C)[C@@]2(C)O[C@H]2C3/C=C/C/C=C\CNC1=O (stereo not given in full) | -0.0322 | 0.13 | -1.04 | -0.356 | -0.718 | -1.07 | 0.0338 (inactive) | 0.478 | 0.704 | 0.395 (inactive) | -0.59 | -0.396 (inactive) | -0.263 (inactive) | -0.228 (inactive) | 0.519 (inactive) | -0.711 (inactive) | -0.437 (inactive) | -0.231 (inactive) | -0.0041 | -0.17
2 | O=C1C2C=CC(C(O)c3ccc([N+](=O)[O-])cc3)N(Nc3ccccc3)C2C(=O)N1c1ccccc1 (stereo not given) | -0.121 | -1.38 | 0.761 | 0.323 | -0.423 | -2.59 | -0.886 (inactive) | -1.01 | -1.55 | -0.0448 (inactive) | -0.849 | -2.61 (inactive) | -0.952 (inactive) | -1.03 (inactive) | 0.791 (inactive) | -0.453 (inactive) | -0.46 (inactive) | -0.253 (inactive) | -1.81 | -0.0085
3 | [N-]=[N+]=NCc1ccccc1C[C@]1(C(=O)O)COC(c2ccc(OCCCO)cc2)=N1 | 0.608 | -0.379 | 0.383 | -0.175 | 0.345 | -0.578 | -0.634 (inactive) | -0.285 | -0.261 | 0.0946 (inactive) | 0.24 | 0.59 (inactive) | -0.591 (inactive) | 1.54 (inactive) | 0.37 (inactive) | -0.163 (inactive) | -0.149 (inactive) | -0.0558 (inactive) | -0.279 | -0.445
4 | CCN(CC)c1ccc(N2CC=CC34O[C@@H]5C=CCOC(=O)[C@@H]5[C@H]3C(=O)N(CCO)[C@@H]4C2=O)cc1 (stereo not given in full) | 1.22 | 0.273 | 0.662 | -0.783 | 0.38 | 0.396 | 0.537 (inactive) | -0.0585 | 0.0601 | 0.588 (inactive) | 0.534 | -0.0592 (inactive) | 0.762 (inactive) | -0.675 (inactive) | -0.978 (inactive) | 0.964 (inactive) | 1.15 (inactive) | 1.36 (inactive) | 0.828 | 0.147
5 | C=C(COC)C(=O)CC[C@@H](OC(C)=O)c1ccc(OCCO)cc1 | 0.453 | 0.327 | -0.446 | -3.18 | -0.311 | -1.28 | -0.979 (inactive) | -0.652 | -0.655 | -0.412 (inactive) | -0.487 | -0.997 (inactive) | -0.487 (inactive) | -5.2 (inactive) | 0.98 (inactive) | 0.423 (inactive) | -0.623 (inactive) | -0.432 (inactive) | -0.781 | -0.0848
6 | C=CCOC(=O)[C@H]1[C@@H]2C(=O)O[C@@H](c3ccccc3)[C@@H](c3ccccc3)N2[C@@H](c2ccc(OCCOC(=O)[C@H]3C[C@H]4C(=O)NCC(=O)N4[C@H]3c3ccc(O)cc3)cc2)[C@]12C(=O)Nc1ccc(I)cc12 | -0.362 | 0.34 | 1.78 | 0.782 | 0.483 | -1.63 | 0.266 (inactive) | -0.398 | -1.43 | 0.144 (inactive) | 0.0134 | 1.27 (inactive) | 0.478 (inactive) | 0.383 (inactive) | 2.83 (inactive) | 1.7 (inactive) | 0.157 (inactive) | 0.987 (inactive) | 0.642 | -0.0351
7 | COC(=O)[C@@]1(CCS(=O)(=O)c2ccccc2)N=C(c2ccc(OCCCO)cc2)O[C@H]1c1ccccc1N=[N+]=[N-] | -1.66 | 0.81 | -0.474 | -0.746 | 0.206 | 0.335 | -0.852 (inactive) | -0.687 | -0.426 | -2.02 (inactive) | -0.705 | 0.905 (inactive) | -2.87 (inactive) | -0.279 (inactive) | 0.246 (inactive) | 1.09 (inactive) | 0.399 (inactive) | -1.12 (inactive) | -1.64 | -0.0374
8 | CCCCC=C[C@@H](NC(=O)c1ccc(C(F)(F)F)cc1)c1ccccc1 | -1.13 | -1.28 | -0.63 | -0.978 | -2.53 | -1.65 | -1.12 (inactive) | -0.169 | -1.27 | 2.14 (inactive) | 1.64 | -0.118 (inactive) | 0.423 (inactive) | -0.101 (inactive) | -0.222 (inactive) | 0.562 (inactive) | -0.244 (inactive) | 0.291 (inactive) | 1.1 | 0.0699
9 | C=CCOC(=O)[C@H]1[C@@H]2C(=O)O[C@@H](c3ccccc3)[C@@H](c3ccccc3)N2[C@@H](c2ccc(OCCOC(=O)[C@@H]3C[C@@H]4C(=O)N[C@@H](CC(C)C)C(=O)N4[C@@H]3c3ccc(O)cc3)cc2)[C@]12C(=O)Nc1ccc(I)cc12 | 0.13 | 0.283 | 1.55 | 0.345 | -0.207 | -1.78 | 1 (inactive) | -0.438 | -0.961 | -0.629 (inactive) | -1.11 | 0.637 (inactive) | -0.0917 (inactive) | -1.41 (inactive) | 2.94 (inactive) | -0.628 (inactive) | 0.214 (inactive) | 1.3 (inactive) | 0.518 | -0.0232
